# Measured values from the supplement of paper PMC8728848.
# The entries come from a sample that favours the strongest signals as a whole.
# Key:
# Test in all cases: glycan array binding signal (z-score within array); higher = stronger binding
# Conditions in all cases: glycan notation: IUPAC condensed, linker removed
# [1] = tested on: Gal(b1-3)[Fuc(a1-4)]GlcNAc
# Summary of the method: (§1)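 Glycan array data were curated from 3228 arrays in the Consortium for Functional Glycomics database and kept only where the protein sequence was available. Glycan names were converted to IUPAC-condensed notation, and columns mapping to the same glycan were averaged. The binding signal is a within-array Z-score, averaged across arrays of the same protein sequence at different concentrations or buffers and across linkers. Negative Z-scores can be read as non-binding.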
# [2] = tested on: Gal(b1-3)[Neu5Ac(a2-6)]GalNAc
# Summary of the method: as §1
# [3] = tested on: Gal(b1-4)Glc6S
# Summary of the method: as §1
# [4] = tested on: Gal(b1-3)[Fuc(a1-4)]GlcNAc(b1-2)Man(a1-3)[Gal(b1-3)[Fuc(a1-4)]GlcNAc(b1-2)Man(a1-6)]Man(b1-4)GlcNAc(b1-4)[Fuc(a1-6)]GlcNAc
# Summary of the method: as §1
# [5] = tested on: Gal(b1-3)[Fuc(a1-4)]GlcNAc(b1-3)Gal(b1-3)[Fuc(a1-4)]GlcNAc
# Summary of the method: as §1
# [6] = tested on: Gal(b1-4)GalNAc(b1-3)[Fuc(a1-2)]Gal(b1-4)GlcNAc
# Summary of the method: as §1
# [7] = tested on: Gal(b1-3)[Fuc(a1-4)]GlcNAc(b1-3)Gal(b1-4)[Fuc(a1-3)]GlcNAc
# Summary of the method: as §1
# [8] = tested on: Gal(b1-3)[Fuc(a1-4)]GlcNAc(b1-6)GalNAc
# Summary of the method: as §1
# [9] = tested on: Gal(b1-4)Gal
# Summary of the method: as §1
# [10] = tested on: Gal(b1-3)[Fuc(a1-4)]GlcNAc(b1-3)Gal(b1-4)GlcNAc
# Summary of the method: as §1
substance,measurement,setting,value
Epa22,glycan array binding signal (z-score),[1],-0.223
same,glycan array binding signal (z-score),[2],3.02
same,glycan array binding signal (z-score),[3],-0.061
Actinohivin (Actinomycete K97),glycan array binding signal (z-score),[4],2.06
"SiiE (Salmonella typhimurium), A0A0H3NVH0",glycan array binding signal (z-score),[5],-0.613
"BambL (Burhholderia ambifaria), Q0B4G1",glycan array binding signal (z-score),[4],-0.066
same,glycan array binding signal (z-score),[6],-0.283
"SpGH101 (Streptococcus pneumoniae), Q8DR60",glycan array binding signal (z-score),[4],0.539
same,glycan array binding signal (z-score),[7],-0.146
AgI/II Vhelical-GFP (Streptococcus mutans),glycan array binding signal (z-score),[8],1.08
same,glycan array binding signal (z-score),[9],2.56
same,glycan array binding signal (z-score),[3],-0.148
"Wza (Escherichia coli), P0A930",glycan array binding signal (z-score),[10],1.14
same,glycan array binding signal (z-score),[8],2.92
